Reference: PubChem BioAssay (Tox21)
Results filed as inconclusive are left out. Activity calls are given as the source filed them. Unless noted, calls follow the shape of the dose curve; as a rule, active = well fitted curve in the direction sought with a large enough effect in the repeat runs; inconclusive = weak or mixed curves; inactive = no such curve, though single readings can be large; an effect the other way counts as inactive or inconclusive.

Columns and labels:
[1] = A CellTox Green Cytotoxicity Assay to monitor cytotoxicity in HepG2 cells - 8 hour (AID 1224890); also: nearly all actives have a fitted effect of over 45% in size
In short: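 Continuous culture of HepG2 cells with a membrane-impermeant DNA dye; rising fluorescence marks dead cells. Compound exposure lasted up to 40 h at 37 C, with reads every 8 h from 0 h.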

[2] = qHTS assay to identify small molecule antagonists of the estrogen receptor alpha (ER-alpha) signaling pathway using the BG1 cell line in the presence of 0.1 nM 17-beta-estradiol - cell viability counter screen (AID 1259241); also: nearly all actives have a fitted effect of over 40% in size
In short: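 Cells were plated and left 24 hr, compounds in DMSO were pinned in, 17beta-estradiol was added to 0.1 nM final, and after 22 hr CellTiter-Fluor reagent was added for 30 min before fluorescence was read.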

[3] = qHTS assay to identify small molecule antagonists of the androgen receptor (AR) signaling pathway using the MDA cell line in the presence of 0.5 nM R1881 - cell viability counter screen (AID 1259242); also: nearly all actives have a fitted effect of over 45% in size
In short: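 Fluorescence from CellTiter-Fluor, which reports protease activity of live cells, was read 30 min after reagent addition to MDA-kb2 cells that had been incubated 16 hr with compound and 0.5 nM R1881.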

[4] = qHTS assay to identify small molecule HDAC inhibitors (AID 1259364); also: top concentration of the series differs between compounds; nearly all actives have a fitted effect of over 45% in size
In short: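 Endogenous HDAC class I/II activity was measured in wild-type HCT-116 cells by HDAC-Glo luminescence after 2 h compound treatment.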

[5] = qHTS assay to identify small molecule HDAC inhibitors - cell viability counter screen (AID 1259365); also: series mostly up to about 92 µM; nearly all actives have a fitted effect of over 50% in size
In short: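 Counter screen in wild-type HCT-116 cells: compounds dissolved in DMSO are pin-transferred onto overnight-plated cells and left 2hr at 37C. ATP-based CellTiter-Glo luminescence then measures viable cells.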

[6] = qHTS assay to identify small molecule antagonists of the sonic hedgehog signaling (Shh) pathway - cell viability counter screen (AID 1259367); also: nearly all actives have a fitted effect of over 55% in size
In short: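 NIH/3T3-derived Gli1-Luc reporter cells (2,000 per well) rested 4 hr at 37 C, then received DMSO compounds plus conditioned medium. After 23 hr of treatment, CellTiter-Fluor was added for 1 hr at 37C and fluorescence read.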

[7] = target: Androgen receptor (Homo sapiens) (UniProt P10275); experiment: qHTS assay to identify small molecule antagonists of the androgen receptor (AR) signaling pathway using the MDA cell line in the presence of 0.5 nM R1881 (AID 1259243); also: nearly all actives have a fitted effect of over 50% in size
In short: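 Inhibition of R1881 (0.5 nM final) induced reporter signal was measured in human MDA-kb2 cells; note the MMTV promoter also responds to GR. Exposure lasted 16 hr at 37C.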

[8] = target: Estrogen receptor (Homo sapiens) (UniProt P03372); experiment: qHTS assay to identify small molecule antagonists of the estrogen receptor alpha (ER-alpha) signaling pathway using the BG1 cell line in the presence of 0.1 nM 17-beta-estradiol (AID 1259244); also: nearly all actives have a fitted effect of over 50% in size
In short: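 Quantitative high-throughput screen in VM7Luc4E2 cells: compound plus 0.1 nM E2 (final), 22 h, 37C, 5% CO2; ONE-Glo added, 30 min room temperature, luminescence measured.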

[9] = qHTS assay to identify small molecule agonists of the sonic hedgehog signaling (Shh) pathway - cell viability counter screen (AID 1259366); also: nearly all actives have a fitted effect of over 50% in size
In short: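 Cells are plated at 2,000 per well and left 4hr at 37C, 5% CO2 before compound addition. After 23hr of treatment, CellTiter-Fluor reagent is added for 1hr at 37C and fluorescence is measured.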

[10] = qHTS assay to identify small molecule phospholipidosis (PLD) inducers (AID 1259344; active = well fitted curve in the direction sought with a large enough effect; an effect the other way counts as inactive or inconclusive)
In short: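 HepG2 cells on collagen I, attached 4 h at 37 C, were co-treated with compound and LipidTOX Red dye for 24 h at 37 C, then fixed with paraformaldehyde plus Hoechst 33342 and imaged by high-content microscopy for phospholipid accumulation.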
% is scaled to controls: 0 for no effect and ±100 for the full control effect.

Estrogen receptor (Homo sapiens), sequence (P03372 whole entry, looked up): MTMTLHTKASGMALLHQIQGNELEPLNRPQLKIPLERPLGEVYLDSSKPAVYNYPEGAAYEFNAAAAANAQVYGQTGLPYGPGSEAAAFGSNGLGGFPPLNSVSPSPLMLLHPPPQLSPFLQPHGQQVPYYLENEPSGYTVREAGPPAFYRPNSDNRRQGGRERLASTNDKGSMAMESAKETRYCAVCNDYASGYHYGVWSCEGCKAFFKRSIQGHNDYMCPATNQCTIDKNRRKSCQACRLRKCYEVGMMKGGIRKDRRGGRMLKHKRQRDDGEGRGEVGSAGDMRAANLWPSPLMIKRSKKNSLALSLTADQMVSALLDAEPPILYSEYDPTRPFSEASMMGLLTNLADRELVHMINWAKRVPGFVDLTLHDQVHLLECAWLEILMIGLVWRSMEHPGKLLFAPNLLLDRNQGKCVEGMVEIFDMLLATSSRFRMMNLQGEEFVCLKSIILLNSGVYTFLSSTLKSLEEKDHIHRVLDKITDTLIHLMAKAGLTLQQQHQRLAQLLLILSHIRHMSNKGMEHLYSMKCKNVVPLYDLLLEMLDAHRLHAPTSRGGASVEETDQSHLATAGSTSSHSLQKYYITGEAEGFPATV
Androgen receptor (Homo sapiens), sequence (P10275 whole entry, looked up): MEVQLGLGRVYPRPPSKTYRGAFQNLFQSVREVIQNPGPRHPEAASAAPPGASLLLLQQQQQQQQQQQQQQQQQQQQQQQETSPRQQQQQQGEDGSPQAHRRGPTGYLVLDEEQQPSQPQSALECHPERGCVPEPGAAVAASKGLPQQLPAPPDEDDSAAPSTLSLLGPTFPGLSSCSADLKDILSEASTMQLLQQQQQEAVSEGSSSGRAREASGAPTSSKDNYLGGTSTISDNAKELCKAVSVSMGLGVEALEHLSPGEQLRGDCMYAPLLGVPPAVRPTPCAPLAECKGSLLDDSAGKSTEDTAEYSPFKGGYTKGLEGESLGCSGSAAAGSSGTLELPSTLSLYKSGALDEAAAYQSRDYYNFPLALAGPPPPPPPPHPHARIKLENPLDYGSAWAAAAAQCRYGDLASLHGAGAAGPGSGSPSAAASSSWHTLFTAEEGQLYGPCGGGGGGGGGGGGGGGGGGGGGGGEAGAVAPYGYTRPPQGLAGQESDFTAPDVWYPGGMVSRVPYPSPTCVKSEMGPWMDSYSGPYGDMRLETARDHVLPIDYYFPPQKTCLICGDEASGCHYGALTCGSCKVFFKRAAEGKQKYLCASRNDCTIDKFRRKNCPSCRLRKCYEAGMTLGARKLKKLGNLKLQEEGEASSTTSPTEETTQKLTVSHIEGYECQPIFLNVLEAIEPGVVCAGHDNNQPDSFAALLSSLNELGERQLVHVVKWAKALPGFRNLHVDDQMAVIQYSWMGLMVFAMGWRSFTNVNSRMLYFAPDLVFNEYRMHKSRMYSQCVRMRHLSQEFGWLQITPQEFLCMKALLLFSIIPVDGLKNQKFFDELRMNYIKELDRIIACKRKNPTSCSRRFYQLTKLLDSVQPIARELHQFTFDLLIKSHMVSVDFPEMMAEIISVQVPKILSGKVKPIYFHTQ

CCCCCCCCS(=O)(=O)Cl
inactive: Potency [1] | outcome [2] | Potency [3] | Potency [4] | outcome [5] | Potency [6]

CC1(C)C(O)C(C)(C)C1O (configuration not stated)
inactive: Potency [1] | outcome [2] | Potency [7] | outcome [8] | Potency [4] | outcome [5] | Potency [9] | Potency [6]

FC(F)OC(Cl)C(F)(F)F (configuration not stated)
inactive: Potency [1] | outcome [2] | Potency [3] | Potency [10] | Potency [4] | outcome [5] | Potency [9] | Potency [6]

O=C(CCCN1CCN(c2ccccn2)CC1)c1ccc(F)cc1
inactive: Potency [1] | outcome [2] | Potency [3] | Potency [10] | outcome [5] | Potency [9] | Potency [6]

CCCCCCCCCCCCN(CCCCCCCCCCCC)CCCCCCCCCCCC
inactive: Potency [1] | outcome [2] | Potency [3] | Potency [4] | outcome [5] | Potency [9] | Potency [6]

C1OCOCO1
inactive: Potency [1] | outcome [2] | Potency [3] | Potency [4] | outcome [5] | Potency [9] | Potency [6]

COC(=O)CC(C)=O
inactive: Potency [1] | outcome [2] | Potency [3] | Potency [4] | outcome [5] | Potency [9] | Potency [6]

CC(C)CNCC(C)C
inactive: Potency [1] | outcome [2] | Potency [3] | Potency [4] | outcome [5] | Potency [6]

COc1nc(N)nc2c1ncn2[C@@H]1O[C@H](CO)[C@@H](O)[C@@H]1O
inactive: Potency [1] | outcome [2] | Potency [3] | Potency [10] | Potency [4] | outcome [5] | Potency [9] | Potency [6]

CC/C=C\CC/C=C/CO
inactive: Potency [1] | outcome [2] | Potency [3] | Potency [4] | outcome [5] | Potency [9] | Potency [6]

CO[Si](CCCOCC1CO1)(OC)OC (configuration not stated)
inactive: Potency [1] | outcome [2] | Potency [3] | outcome [8] | outcome [5] | Potency [9] | Potency [6]

OCCCC1CCCCC1
inactive: Potency [1] | outcome [2] | Potency [3] | outcome [8] | outcome [5] | Potency [6]

O=C1CCCC(=O)C1
inactive: Potency [1] | outcome [2] | Potency [3] | Potency [4] | outcome [5] | Potency [9] | Potency [6]

OC[C@]1(O)OC[C@@H](O)[C@H](O)[C@@H]1O
inactive: Potency [1] | outcome [2] | Potency [3] | Potency [4] | outcome [5] | Potency [6]

NC(=O)COCCN1CCN(C(c2ccccc2)c2ccc(Cl)cc2)CC1 (configuration not stated)
inactive: Potency [1] | outcome [2] | Potency [7] | outcome [8] | PLD induction [10] -1.34% [at 1.53 µM] | Potency [4] | outcome [5] | Potency [9] | Potency [6]

COC(C)(C)CCCC(C)CC=O (configuration not stated)
inactive: Potency [1] | outcome [2] | Potency [3] | Potency [4] | outcome [5] | Potency [9] | Potency [6]

CCC(=O)OC(C)c1ccccc1 (configuration not stated)
inactive: Potency [1] | outcome [2] | Potency [3] | outcome [8] | Potency [4] | outcome [5] | Potency [6]

CC(C)(O)C#CC(C)(C)O
inactive: Potency [1] | outcome [2] | Potency [3] | outcome [8] | outcome [5] | Potency [9] | Potency [6]

NC(=O)Nc1ccccc1
inactive: Potency [1] | outcome [2] | Potency [3] | outcome [8] | outcome [5] | Potency [9] | Potency [6]

O=C(O)CN(CCOCCOCCN(CC(=O)O)CC(=O)O)CC(=O)O
inactive: cytotoxicity increase [1] -22.5% [at 0.29 µM] | activity change, negative = cytotoxicity [2] -0.0206% [at 0.349 µM] | viability change, negative = cytotoxic [3] 4.56% [at 0.349 µM] | Potency [10] | activity change, negative = inhibition [4] -0.631% [at 0.349 µM] | activity change, negative = cytotoxicity [5] 5.24% [at 0.349 µM] | viability change, negative = cytotoxic [9] -0.116% [at 0.349 µM] | viability change, negative = cytotoxic [6] 0.536% [at 0.349 µM]
